Gal4-VP16 FLuc – VP16 counterscreen qHTS for inhibitors of ROR gamma transcriptional activity; Drosophila S2 Gal4-VP16 UAS-luciferase, luminescence, 20 h; Potency, µM (series often up to 53.6 µM), for the others: at the top dose activity, negative = inhibition, usual class: inhibitors; 310,000 tested, 3.5% active; AID 2546, 2010;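 note: Gal4-VP16 expression switched on by copper sulfate through the metallothionein promoter; % is set by controls: 0 for no effect and ±100 for the full control effect; nearly all actives have a fitted effect of over 50% in size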
Sfp inh – qHTS Assay for Inhibitors of Bacillus subtilis Sfp phosphopantetheinyl transferase (PPTase); Biochemical Sfp PPTase activity, qHTS; Potency, µM, for the others: largest response in the series, negative = inhibition, most hits filed as inhibitors; 310,000 tested, 3.5% active; AID 1490, 2009;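 note: the enzyme is Sfp with the accession as filed and its product quenches rhodamine fluorescence; 0% = enzyme reaction without inhibitor and -100% = no enzyme wells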
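Step 1, compound plus 15 nM Sfp-PPTase, 15 min, room temperature. Step 2, add rhodamine-CoA (5 uM) and BHQ-2-YbbR (12.5 uM). Step 3, read 525/598 nm fluorescence at 0 and 30 min.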
Epigenetic reg – Quantitative High-Throughput Screen for Regulators of Epigenetic Control | murine LDR cells, GFP reporter derepression, 30 h | AID 1865, 2009 | 280,000 tested, 0.2% active | Potency, µM (highest dose often 53.9 µM), for the others: top-dose GFP activation, hits mostly activators; note: % of control where 0% means no effect; nearly all actives have a fitted effect of over 60% in size
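Readout is the number of GFP-expressing murine LDR cells, counted by cytometry following washing. Cells were treated with compound for 30 h at 37 C; the stably integrated CMV-GFP locus is normally silent.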
PINK1 modulator – A Quantitative High throughput Screen to Identify Chemical Modulators of PINK1 Expression | 410,000 tested, 0.2% active | PINK1 immunofluorescence, high-content cytometry, 24 h | Potency, µM (doses to about 76.6 µM), for inactives: top-dose activation (PINK1 increase), hits mostly activators; active = well fitted activation curve with a large enough effect; inconclusive = small, poorly fitted or top-dose-only effect; cell line not stated here; note: % of control where 0% means no effect; nearly all actives have a fitted effect of over 65% in size
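Fluorescence from anti-PINK1 antibody, together with nuclear and cell stains, was scanned on a laser-scanning cytometer. Before staining, stable-line cells were incubated 24 hours with compounds at 5 concentrations; primary antibody 12 h at 10 degrees C.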
RORgamma inh – qHTS for inhibitors of ROR gamma transcriptional activity; Nuclear receptor ROR-gamma (Mus musculus), P51450; Drosophila S2 Gal4-RORgamma UAS-luciferase reporter, 20 h; Potency, µM (highest dose often 53.6 µM), inactives show at the highest dose activity change, negative = inhibition, actives largely listed as inhibitors; 310,000 tested, 5.4% active; AID 2551, 2010; note: % is set by controls: 0 for no effect and ±100 for the full control effect; nearly all actives have a fitted effect of over 60% in size
Target sequence (P51450 whole entry, looked up, the tested form may be a part): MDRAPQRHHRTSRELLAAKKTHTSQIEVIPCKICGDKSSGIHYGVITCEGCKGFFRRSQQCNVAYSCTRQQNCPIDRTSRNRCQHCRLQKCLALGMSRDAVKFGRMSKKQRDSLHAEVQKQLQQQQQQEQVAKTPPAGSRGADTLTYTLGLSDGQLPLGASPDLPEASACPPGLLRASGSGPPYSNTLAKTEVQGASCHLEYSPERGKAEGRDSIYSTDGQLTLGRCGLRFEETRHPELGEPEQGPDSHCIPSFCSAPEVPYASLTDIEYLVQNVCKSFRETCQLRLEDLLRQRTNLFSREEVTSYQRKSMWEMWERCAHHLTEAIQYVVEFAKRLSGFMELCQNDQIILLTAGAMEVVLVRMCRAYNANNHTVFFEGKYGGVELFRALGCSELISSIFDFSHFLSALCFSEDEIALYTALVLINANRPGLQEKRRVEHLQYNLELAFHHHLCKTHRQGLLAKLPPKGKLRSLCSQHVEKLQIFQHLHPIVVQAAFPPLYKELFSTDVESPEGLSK
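Stable Schneider cell line, Gal4 DNA-binding domain fused to ROR gamma, UAS-luciferase. Cmpd 1 hr RT → CuSO4 700 uM final → 20 hr RT → luciferase reagent 10 min → luminescence.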
ClpP mod – qHTS Assay for Activators of ClpP; purified B. subtilis ClpP, FRET peptide cleavage, 20 min; Potency, µM (top dose mostly 57.5 µM), for inactives: at the top dose activity change, negative = active; 340,000 tested, 1.9% active; AID 651965, 2013; active = well fitted falling curve with a large enough effect; inconclusive = small, poorly fitted or top-dose-only effect; inactive = no such curve, though single readings can be large or run the other way; note: the source files actives as falling curves though it sought activators and does not explain the sign; nearly all actives have a fitted effect of over 65% in size
Target sequence (P80244 whole entry, looked up): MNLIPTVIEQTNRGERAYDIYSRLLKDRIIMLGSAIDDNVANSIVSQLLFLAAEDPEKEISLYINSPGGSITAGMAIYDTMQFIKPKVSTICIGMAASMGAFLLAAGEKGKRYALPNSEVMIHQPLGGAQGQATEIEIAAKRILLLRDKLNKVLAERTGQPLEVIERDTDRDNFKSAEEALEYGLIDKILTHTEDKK
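FRET quenching reversal measured ClpP activation: 10 microg/mL B. subtilis ClpP at pH 8 with the FRET-FV decapeptide, read at 430 nm after 320 nm excitation. The 20-min minus 0-min signal was scaled between DMSO/no-enzyme wells and ADEP (5.8 microM final).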
* marks the source's active call; other numbers are inactive results; [ ] = dose if it differs, or a comment. Most compounds without a hit are left out; they make up all but 8.1% or so of the library. Unless noted, calls come from the whole dose curve; as a rule, active = well fitted curve in the direction sought with a large enough effect; inconclusive = small, poorly fitted or top-dose-only effect, or another doubt; inactive = no such curve, though single readings can be large; an effect the other way counts as inactive or inconclusive. Potency is the fitted concentration of half-maximal effect.

Screening Cc1c(Br)c(O)c(Br)c2sc(=O)oc12 returned Gal4-VP16 FLuc -1.9%, Sfp inh 2.82µM*, Epigenetic reg inconclusive, PINK1 modulator 0.4%, RORgamma inh 12.5% and ClpP mod -2.7%.
`C=CCNC(=S)Nc1sc2c(c1C(N)=O)CCCC2` gave Gal4-VP16 FLuc inconclusive, Sfp inh 50.1µM*, Epigenetic reg 0.0%, PINK1 modulator 0.3% and RORgamma inh 11.2µM*.
Screening COc1ccc2nc(NNC(=O)c3cc(=O)c4ccccc4o3)sc2c1 returned Gal4-VP16 FLuc inconclusive, Sfp inh 12.6µM*, Epigenetic reg -0.2%, PINK1 modulator 4.4%, RORgamma inh 8.91µM* and ClpP mod -4.3%.
For Cc1nnc(C)c2c(C)n(-c3ccccc3N)c(C)c12 the results were Gal4-VP16 FLuc 1.5%, Sfp inh 56.2µM*, Epigenetic reg -4.5%, PINK1 modulator -0.8%, RORgamma inh 3.4% and ClpP mod -23.2%.
`S=c1[nH]nc(-c2ccccc2Br)n1Cc1ccccc1` gave Gal4-VP16 FLuc 6.31µM*, Sfp inh -7.8%, PINK1 modulator -0.6%, RORgamma inh 4.47µM* and ClpP mod 0.0%.
Screening COc1ccc(-c2cc(C(=O)NNC3=NCCC3)c3c(C)nn(-c4ccccc4)c3n2)cc1 returned Gal4-VP16 FLuc inconclusive, Sfp inh 3.3%, Epigenetic reg inconclusive, PINK1 modulator 3.4%, RORgamma inh 0.316µM* and ClpP mod -0.7%.
Screening C=CCNC(=S)N(CC)c1cccc2ccccc12 returned Gal4-VP16 FLuc inconclusive, Sfp inh 26.2%, Epigenetic reg 1.1%, PINK1 modulator -2.0% and RORgamma inh 7.08µM*.
`CCCN1C(=O)S/C(=C\c2ccc(N3CCOCC3)o2)C1=O` gave Gal4-VP16 FLuc 4.47µM*, Sfp inh 3.16µM*, Epigenetic reg 11.2µM*, PINK1 modulator 9.0% and RORgamma inh 5.62µM*.
`Cc1ccc2nc(-c3ccc4c(c3)OCCO4)cc(C(=O)O)c2c1` gave Gal4-VP16 FLuc 7.2%[0.365 µM], Sfp inh 20.4%, Epigenetic reg -9.6%, PINK1 modulator 4.9%, RORgamma inh 5.01µM* and ClpP mod -19.5%.
Cc1ccc(-c2noc(-c3nnn(CC(=O)Nc4cc(Cl)ccc4C)c3N)n2)cc1 was read as Epigenetic reg -1.8%, PINK1 modulator 1.0% and ClpP mod 0.9%.
`O=C(O)c1c[nH]c2c(C(F)(F)F)cccc2c1=O` gave Gal4-VP16 FLuc 0.7%, Sfp inh 3.8%, Epigenetic reg 0.1%, PINK1 modulator 0.7%, RORgamma inh 0.6% and ClpP mod -24.0%.
For CCOc1cc(CNc2ccc(N3CCCCC3)cc2)cc(Br)c1OCC(=O)NC(C)(C)C the results were Gal4-VP16 FLuc -27.5%, Sfp inh -46.3%, Epigenetic reg -0.9%, PINK1 modulator 14.1µM*, RORgamma inh -32.8% and ClpP mod 0.9%.
O=C(CCc1nc2sc3c(c2c(=O)[nH]1)CCCC3)NCCOc1ccccc1 was read as PINK1 modulator 4.6% and ClpP mod 16.2%.
COc1ccc(-c2n[nH]c(C)c2-c2cc(OC)ccc2O)cc1 was read as Gal4-VP16 FLuc 0.8%, Sfp inh 39.8µM*, Epigenetic reg -3.9%, PINK1 modulator -5.1%, RORgamma inh 21.3% and ClpP mod 0.2%.
Screening Cc1cccc2cc(CNCCCN3CCCC3=O)c(N3CCN4CCCC4C3)nc12 (stereo not drawn) returned PINK1 modulator 1.0%.
CCOC(=O)c1cccc(NC(=O)Cn2ncc3c(=O)oc4ccccc4c32)c1 was read as Epigenetic reg 2.8%, PINK1 modulator 8.7% and ClpP mod 1.2%.
Cc1cc(=O)[nH]c(N/N=C/CCc2ccccc2)n1 was read as Gal4-VP16 FLuc 7.8%, Sfp inh inconclusive, Epigenetic reg 1.1%, PINK1 modulator -2.7% and RORgamma inh inconclusive.
For c1ccc(CNc2cnccn2)cc1 the results were Gal4-VP16 FLuc -11.9%, Sfp inh 13.8%, Epigenetic reg -1.9%, PINK1 modulator 12.7%[38.3 µM], RORgamma inh -8.5% and ClpP mod 3.16µM*.
Screening CC(C(=O)NC1C=CS(=O)(=O)C1)N1C(=O)/C(=C\c2ccccc2)SC1=S (stereo not drawn) returned Gal4-VP16 FLuc inconclusive, Sfp inh 12.6µM*, PINK1 modulator -1.8%, RORgamma inh -11.9% and ClpP mod 1.1%.
`Cc1ccsc1/C=N/NC(=O)c1sccc1C` gave Gal4-VP16 FLuc inconclusive, Sfp inh 19.1%, Epigenetic reg -1.2%, PINK1 modulator 6.5%, RORgamma inh 7.94µM* and ClpP mod 0.9%.
For Cc1cc(-c2ccc(C)c(S(=O)(=O)N3CCCC(C)C3)c2)on1 (stereo not drawn) the results were Epigenetic reg -1.7%, PINK1 modulator 0.3% and ClpP mod 1.6%.
`Cc1[nH]n(-c2nc(-c3ccccc3F)cc(=O)[nH]2)c(=O)c1CCO` gave Gal4-VP16 FLuc -1.5%, Sfp inh 9.8%, Epigenetic reg 1.1%, PINK1 modulator -0.6% and RORgamma inh 10µM*.
Screening Cc1ccc(-n2c(=O)[nH]c3sc4c(c3c2=O)CCNC4)cc1C returned Epigenetic reg -1.3%, PINK1 modulator 0.2% and ClpP mod 2.9%.
Screening Cc1cc(C)n(-c2nc(N(C)C)nc(N3CCOCC3)n2)n1 returned Gal4-VP16 FLuc inconclusive, Sfp inh 11.4%, Epigenetic reg -12.2%, PINK1 modulator -15.8%[38.3 µM], RORgamma inh 3.16µM* and ClpP mod -1.5%.
`COc1ccc(N(C(=O)COc2ccc(Br)cc2)S(=O)(=O)c2ccc(C)cc2)cc1` gave Epigenetic reg -1.6%, PINK1 modulator 3.3% and ClpP mod 0.7%.
`O=C(NNC1=NS(=O)(=O)c2ccccc21)c1ccc([N+](=O)[O-])cc1` gave Gal4-VP16 FLuc inconclusive, Sfp inh -22.3%, PINK1 modulator 0.1% and RORgamma inh 12.6µM*.
For Cc1nc2cc(NC(=O)[C@@H]3C[C@@H](Sc4ccccn4)CN3Cc3ccc4c(c3)OCCO4)ccc2s1 the results were PINK1 modulator -0.6%.

Bioassay records: PubChem, National Center for Advancing Translational Sciences (NCATS)
